Measurements published in PubChem BioAssay (NCI).
The panel holds about 79,000 compounds, 15% with a hit somewhere; the sample as a whole holds those more often. Rule as the data show it: active = growth inhibition above about 70%; inactive = the rest.

Experiments:
[1] = NCI Yeast Anticancer Drug Screen. Data for the rad50 strain (AID 155);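 also: 0% = growth of vehicle-only cultures of the same strain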; conditions: S. cerevisiae rad50 strain growth inhibition; at 50.0 µM; hits give high values
Summary of the method: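 Genetically altered yeast (DNA repair pathway); compound treatment; growth inhibition vs vehicle ctrl.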

[2] = NCI Yeast Anticancer Drug Screen. Data for the mec2-1 strain (AID 157); conditions: S. cerevisiae mec2-1 strain, at 50.0 µM, hits give high values
Summary of the method: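 Cells of the genetically defined mec2-1 yeast strain are incubated with test compound. Inhibition of growth is calculated against vehicle-treated controls.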

[3] = NCI Yeast Anticancer Drug Screen. Data for the sgs1 mgt1 strain (AID 161);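 also: 0% = growth of cultures given vehicle only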; conditions: S. cerevisiae sgs1 mgt1 strain, at 50.0 µM, hits give high values
Summary of the method: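 Mutant yeast exposed to compound; growth scored against vehicle-only wells.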

[4] = NCI Yeast Anticancer Drug Screen. Data for the cln2 rad14 strain (AID 165);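 also: 0% = growth equal to vehicle treated cultures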; conditions: S. cerevisiae cln2 rad14 strain, at 50.0 µM, hits give high values
Summary of the method: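 The screen exposed genetically defined yeast (cln2 rad14) to test compounds and scored growth inhibition relative to vehicle-treated controls.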

[5] = NCI Yeast Anticancer Drug Screen. Data for the bub3 strain (AID 167); conditions: S. cerevisiae bub3 mutant strain, at 50.0 µM, hits give high values
Summary of the method: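 Yeast carrying a defined mutation is treated with each compound, and growth is compared with that of vehicle-exposed cells to give inhibition.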

[6] = NCI Yeast Anticancer Drug Screen. Data for the mlh1 rad18 strain (AID 175); conditions: S. cerevisiae mlh1 rad18 strain growth inhibition; at 50.0 µM; hits give high values
Summary of the method: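 Compound-treated yeast growth, normalised to vehicle controls. Strain bears defined DNA repair mutations.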

Measured: growth inhibition

O=c1[nH]c2cc3[nH]c(=O)c(=O)[nH]c3cc2[nH]c1=O
inactive: [1] -21.8% | [2] -16.6% | [3] -6.7% | [4] 8.85% | [5] -5.7% | [6] -17.2%

Cc1ccc(C)c(NC(=O)C2C(=O)C(=O)N(c3cc(C)ccc3C)C2=O)c1 (stereo not given)
inactive: [1] 29.4% | [2] -8.3% | [3] -18.5% | [4] 7.2% | [5] -0.95% | [6] 10.7%

FC(F)(F)C1(C(F)(F)F)OI2(Br)(OC(C(F)(F)F)(C(F)(F)F)c3ccccc32)c2ccccc21
inactive: [1] -6.05% | [2] -0.25% | [3] -11.2% | [4] 21.2% | [5] -5.3% | [6] 27.1%

CCOC(=O)C(Cc1ccccc1Cl)(Cc1ccccc1Cl)c1ccccc1
inactive: [1] 7.15% | [2] -17.1% | [3] -10.5% | [4] -79.5% | [5] -4.95% | [6] 1.3%

CC(C)OC(=O)CC#N
inactive: [1] -4.55% | [2] -9.55% | [3] -7.7% | [4] -28.7% | [5] 0.6% | [6] 14.8%

Cc1cc2nc(CCC(=O)O)c(=O)[nH]c2cc1C
inactive: [1] -22.4% | [2] -24.6% | [3] -4.05% | [4] 13.8% | [5] -24% | [6] -28.8%

COc1ccc(/C(N)=N/OCc2ccc(C#N)cc2)cc1
inactive: [1] -13.5% | [2] -21.4% | [3] -3.2% | [4] 10.3% | [5] 20.7% | [6] -25.8%

c1cncc(-c2c3ccccc3cc3ccccc23)c1
inactive: [1] 22.3% | [2] -16% | [3] 2.8% | [4] -8.5% | [5] 4.8% | [6] 5.1%

CC1CCC(C(=O)O)CC1 (stereo not given)
inactive: [1] -16.9% | [2] -9% | [3] -2% | [4] 21.8% | [5] -0.85% | [6] -14.2%

CC(C)(C)NCCCCCO
inactive: [1] -11.8% | [2] 17.6% | [3] 16.1% | [4] -8.35% | [5] -5.7% | [6] -16.1%

CN(C)CC1CCCCCC(Br)C1O (stereo not given)
inactive: [1] -5% | [2] 14.6% | [3] -1.15% | [4] -24.8% | [5] -10.7% | [6] 21.7%

Cc1cc(N(CCO)CCO)c2ccc3cc4ccccc4cc3c2n1
inactive: [1] 38.5% | [2] 16.6% | [3] 9.35% | [4] 8.3% | [5] 18.3% | [6] 23.9%

C[Si](C)(C)O/C=C1/CCOC1=O
inactive: [1] 46.9% | [2] 45.7% | [3] -13.9% | [4] -6.5% | [5] -39.8% | [6] -45%

CCC(=O)c1c(O)cc(O)cc1O
inactive: [1] -13.8% | [2] -15.6% | [3] 13.7% | [4] -22.6% | [5] 2.5% | [6] -25%

C/C=C\c1ccc(OCCOC(C)=O)c(OC)c1
inactive: [1] 12% | [2] -13.6% | [3] -3.4% | [4] -28.2% | [5] -9.95% | [6] -15.8%

CN1NC2=NCCN=C3NN(C)C(=NCCN=C1S2)S3
inactive: [1] -6.5% | [2] -10.1% | [3] -43.3% | [4] 9.15% | [5] -44.1% | [6] -36.2%

CC(C)(CO)[C@@H](O)C(=O)NCCC(=O)O
inactive: [1] -27.5% | [2] -45.9% | [3] -10.2% | [4] 15.4% | [5] -27% | [6] -23.9%

CN1CCN(CC2C3CCC(C3)C2O)CC1 (stereo not given)
inactive: [1] -9% | [2] -18.4% | [3] -16.1% | [4] 4.4% | [5] -4.7% | [6] -0.6%

CCOC1C=CCCC1 (stereo not given)
inactive: [1] -1.75% | [2] 23.6% | [3] -6.35% | [4] 9.4% | [5] 14.8% | [6] -14%

O=C(NCCc1ccccc1)c1ccc(Cl)cc1
inactive: [1] 6.25% | [2] 9.8% | [3] 9.9% | [4] 10.8% | [5] 26% | [6] 1.5%
